Assay results published in PubChem BioAssay.
Values joined by “and” are separate entries in the source; they are usually repeats but may differ in a detail not shown here. Equal entries are not always repeated. Active and inactive are the calls of the source.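 Rule for the calls, unless noted: active = normalized viability below 100% at a tested concentration; inactive = the rest.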

Experiments:
[1] = signal quenchers or enhancers, Cy5 substrate/SSB – biochemical, NIH Clinical Collection, E. coli SSB, artefact control for HCV NS3 helicase inhibitor project (AID 743268; call rule not given here); conditions: Cy5-oligo bound E. coli SSB, fluorescence interference
[2] = system: Hepatitis C virus NS3 helicase; experiment: blockers of NS3h binding to DNA – biochemical, fluorescence polarization, NIH Clinical Collection, primary screen (AID 743270; call rule not given here); conditions: NS3 helicase binding to Cy5-dT15 DNA, stronger effect = higher value, concentration not given here
[3] = target: Single-stranded DNA-binding protein (Escherichia coli (strain K12)) (UniProt P0AGE0); experiment: SSB-ssDNA binding inhibitors – biochemical, fluorescence polarization, NIH Clinical Collection, counter-screen for HCV NS3 helicase inhibitor project (AID 743271; in the data active = inhibition above about 28%); conditions: E. coli SSB-DNA binding, stronger effect = higher value, concentration not given here
[4] = compounds distorting NS3 helicase fluorescence signal – biochemical, NIH Clinical Collection, artefact control for HCV NS3 helicase inhibitor project (AID 743272; call rule not given here;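 note: HCV NS3 helicase with a Cy5 labelled single stranded DNA probe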); conditions: fluorescence interference counterscreen, HCV NS3 helicase assay; stronger effect = lower value
[5] = target: 6-phosphogluconate dehydrogenase, decarboxylating (Homo sapiens) (UniProt P52209); experiment: inhibition of human phosphogluconate dehydrogenase – biochemical, recombinant enzyme, NADPH absorbance, primary screen (AID 1159550;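 active = at least 20% inhibition of 6-phosphogluconate dehydrogenase activity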); conditions: recombinant 6PGD, NADPH absorbance 341 nm; at 10 µM; stronger effect = higher value
[6] = modulation of C. elegans fzo-1 (AID 1259413; call rule not given here;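 note: fzo-1 mutant C. elegans worms in liquid wells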); conditions: C. elegans fzo-1 modulator screen, mean read-out; stronger effect = higher value
[7] = EMT-state selective cytotoxicity in co-culture – imaging, PC-3E GFP, TEM4-18 mCherry, primary screen (AID 1345086;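 active = compounds killing one labelled cell type while sparing the other, by normalised counts and ratio limits, not self-fluorescent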;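 for all read-outs here: cells exposed to compound for 72 h before imaging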;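 for red/green cell ratio (normalised): normalised mesenchymal count divided by normalised epithelial count so high means epithelial killing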); conditions: PC-3E GFP / TEM4-18 mCherry co-culture, imaging cell counts, at 1 µM; for red/green cell ratio (normalised): actives lie on both sides, counts scaled to control wells, 1 = unselective
[8] = MELAS cybrid and Rieske KO viability enhancers – cell-based, MELAS cybrids, Rieske KO mouse fibroblasts, CellTiter-Glo, primary screen (AID 1508586;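 active = mean z-score across replicates of 1.96 or higher in either the MELAS or the Rieske mutant cell line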;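 note: z relative to plate mean and SD of compound and empty wells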); conditions: low glucose
[9] = target: Mitogen-activated protein kinase 7 (Homo sapiens) (UniProt Q13164); experiment: Gal4-ERK5 driven luciferase induction – cell-based, HTS, primary screen (AID 1508626;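 active = luciferase signal above three times the same-plate solvent-only control wells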;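 note: luciferase driven by Gal4-ERK5 fusion binding five Gal4 sites before minimal TATA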); conditions: HeLa Gal4-ERK5 transactivation, 18 h, at 5 µM, stronger effect = higher value
[10] = system: F380Y; experiment: BK channel mutant inhibitors and activators – cell-based, U2OS BacMam, thallium flux, beta subunits, selectivity assay, profiling panel (AID 1259406;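 active = thallium flux through the channel raised or lowered by more than 3 SD from vehicle-only wells, actives on both sides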;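 note: initial slope of Thallos dye fluorescence rise after thallium is added; log ratio against the mean of 0.3% DMSO vehicle wells on the same plate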); conditions: U2OS BacMam BK variants, at 30 µM
[11] = system: F380Y/beta1; experiment: as above; conditions: U2OS BacMam BK variants, at 30 µM
[12] = system: F380Y/beta2Delta; experiment: as above; conditions: U2OS BacMam BK variants, at 30 µM
[13] = target: Calcium-activated potassium channel subunit alpha-1 (Homo sapiens) + Leucine-rich repeat-containing protein 26 (Homo sapiens) (UniProt Q12791+Q2I0M4); experiment: as above; conditions: U2OS BacMam BK variants, F380Y/Slo1WT/gamma1, at 30 µM
[14] = system: R275C; experiment: as above; conditions: U2OS BacMam BK variants, at 30 µM
[15] = system: R275C/beta1; experiment: as above; conditions: U2OS BacMam BK variants, at 30 µM
[16] = system: R275C/beta2Delta; experiment: as above; conditions: U2OS BacMam BK variants, at 30 µM
[17] = P. berghei load reduction in hepatocytes – cell-based, HepG2, luciferase luminescence, HepG2 viability, primary screen (AID 624349; in the data active = parasite load remaining mostly below about 12%, no sharp cut-off; inactive = mostly above about 10%;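 note: 100% = mean of DMSO negative control wells on the same plate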); conditions: P. berghei liver stage in HepG2, luciferase luminescence, concentration not given here; parasite load remaining: stronger effect = lower value; viability: measured here: HepG2 viability without parasites
[18] = viability loss with induced miR-34 in A549 – imaging, A549 dox-inducible miR-34, nuclei and caspase counts, primary screen (AID 1347080;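 active = compounds whose cell count with miR-34 switched on is under 0.7 times the count with it off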); conditions: A549 miR-34 inducible, Hoechst nuclei count, 48 h
[19] = galactose survival enhancers in mitochondrial complex I cybrids – cell-based, galactose medium, ATP luminescence, primary screen (AID 1645843;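 active = z-score of at least 1.8 in each of two replicates, scored against plate mean and spread of sample wells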;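 note: positive z means more ATP and so rescue of galactose-driven cybrid death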); conditions: complex I mutant cybrid cells, 72 h, stronger effect = higher value
[20] = drug combination growth inhibition, ovarian cancer – cell-based, oncology-focused library, rucaparib conditional, profiling panel (AID 1508598); conditions: patient-derived ovarian cancer cells, CellTiter-Glo viability, 144 h, stronger effect = lower value
[21] = measured here: epithelial PC-3E GFP cell survival
[22] = measured here: mesenchymal TEM4-18 mCherry cell survival
[23] = MELAS cybrid survival, CellTiter-Glo 48 h, stronger effect = higher value
[24] = Rieske KO mouse fibroblast survival, CellTiter-Glo 72 h
[25] = stronger effect = lower value, cell number ratio, induced over uninduced
[26] = measured here: relative caspase fold change +Dox/-Dox
[27] = measured here: total cells with miR-34 induction, stronger effect = lower value
[28] = measured here: total cells without miR-34 induction

Sequence of Mitogen-activated protein kinase 7 (Homo sapiens) (Q13164 whole entry, looked up, the tested form may be a part): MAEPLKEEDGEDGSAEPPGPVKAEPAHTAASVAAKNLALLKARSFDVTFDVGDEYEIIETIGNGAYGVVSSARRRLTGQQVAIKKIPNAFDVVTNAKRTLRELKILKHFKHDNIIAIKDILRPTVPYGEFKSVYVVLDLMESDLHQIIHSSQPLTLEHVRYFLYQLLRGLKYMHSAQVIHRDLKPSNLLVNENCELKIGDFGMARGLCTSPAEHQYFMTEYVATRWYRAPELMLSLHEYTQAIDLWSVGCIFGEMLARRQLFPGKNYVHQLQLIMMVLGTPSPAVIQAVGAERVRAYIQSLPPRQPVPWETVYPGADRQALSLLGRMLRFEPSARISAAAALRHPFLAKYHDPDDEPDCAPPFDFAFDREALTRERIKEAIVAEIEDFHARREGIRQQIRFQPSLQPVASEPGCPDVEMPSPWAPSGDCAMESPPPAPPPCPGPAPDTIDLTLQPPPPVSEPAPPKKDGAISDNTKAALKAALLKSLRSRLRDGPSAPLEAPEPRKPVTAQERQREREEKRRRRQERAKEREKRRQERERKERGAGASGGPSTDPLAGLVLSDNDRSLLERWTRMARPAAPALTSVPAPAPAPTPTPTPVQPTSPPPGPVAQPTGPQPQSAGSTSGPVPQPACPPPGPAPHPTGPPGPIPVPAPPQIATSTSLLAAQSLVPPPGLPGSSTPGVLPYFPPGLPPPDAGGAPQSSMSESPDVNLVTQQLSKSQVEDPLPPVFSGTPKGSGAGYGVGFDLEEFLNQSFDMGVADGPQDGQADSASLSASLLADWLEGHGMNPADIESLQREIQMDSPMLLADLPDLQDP
Sequence of Calcium-activated potassium channel subunit alpha-1 (Homo sapiens) + Leucine-rich repeat-containing protein 26 (Homo sapiens) (Q2I0M4 whole entry, looked up, one chain of several): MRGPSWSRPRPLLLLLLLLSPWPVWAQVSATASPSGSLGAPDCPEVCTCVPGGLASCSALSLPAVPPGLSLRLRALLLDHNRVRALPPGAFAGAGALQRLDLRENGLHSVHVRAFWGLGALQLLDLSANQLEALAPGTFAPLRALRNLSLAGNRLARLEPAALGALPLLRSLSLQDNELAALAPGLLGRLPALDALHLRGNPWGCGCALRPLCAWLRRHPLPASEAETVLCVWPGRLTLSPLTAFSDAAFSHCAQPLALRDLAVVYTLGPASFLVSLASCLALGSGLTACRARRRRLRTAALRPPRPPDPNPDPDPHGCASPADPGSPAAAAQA
Sequence of 6-phosphogluconate dehydrogenase, decarboxylating (Homo sapiens) (P52209 whole entry, looked up): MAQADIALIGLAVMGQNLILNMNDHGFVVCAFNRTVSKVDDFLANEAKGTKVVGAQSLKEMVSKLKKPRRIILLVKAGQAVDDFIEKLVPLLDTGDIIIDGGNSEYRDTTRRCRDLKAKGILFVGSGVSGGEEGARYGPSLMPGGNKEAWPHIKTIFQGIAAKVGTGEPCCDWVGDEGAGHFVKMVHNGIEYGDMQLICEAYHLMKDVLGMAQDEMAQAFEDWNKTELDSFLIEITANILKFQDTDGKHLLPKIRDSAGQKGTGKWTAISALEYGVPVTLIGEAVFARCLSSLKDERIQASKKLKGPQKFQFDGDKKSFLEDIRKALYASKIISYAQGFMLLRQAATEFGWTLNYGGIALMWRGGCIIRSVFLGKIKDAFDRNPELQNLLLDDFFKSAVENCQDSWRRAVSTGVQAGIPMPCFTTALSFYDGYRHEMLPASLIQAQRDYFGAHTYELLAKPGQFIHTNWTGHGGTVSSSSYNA

CC(C)NCC(O)COc1ccc(CC(N)=O)cc1 (stereo unspecified)
1.11: normalised cell number [7, 21]
inactive: fluorescence ratio [1] 1.03 | inhibition [2] -0.45% | inhibition [3] 0.29% | fluorescence ratio [4] 0.98 | inhibition [5] -17.1% | mean signal [6] 244 | red/green cell ratio (normalised) [7] 0.99 | z-score [8, 23] -0.4 | luciferase signal [9] 52 AU | log fold change Tl+ flux [10] -0.0247 | log fold change Tl+ flux [11] 0.000846 | log fold change Tl+ flux [12] 0.00577 | log fold change Tl+ flux [13] -0.00874 | log fold change Tl+ flux [14] -0.00467 | log fold change Tl+ flux [15] 0.0259 | log fold change Tl+ flux [16] -0.0455
1.09: normalised cell number [7, 22]
-0.19: z-score [8, 24]

CCOc1ccc(C(=O)c2cc(O)c(OC)c(OC)c2O)cc1
inactive: inhibition [5] 0.271%

CC[C@H](C)C(=O)O[C@H]1CCC=C2C=C[C@H](C)[C@H](CC[C@@H]3C[C@@H](O)CC(=O)O3)[C@H]21
2270 and 1660 and 4180: cell count [18, 28]
67.9% and 134%: viability [17]
2090 and 1930 and 4610: cell count [18, 27]
1.44 and 0.292 and 0.944: fold change [18, 26]
0.000262 and -0.468: z-score [8, 24]
inactive: parasite load remaining [17] 95.7% and 85.1% | fluorescence ratio [1] 0.91 | inhibition [2] 0.66% | inhibition [3] 1.97% | fluorescence ratio [4] 0.89 | inhibition [5] -1.06% | mean signal [6] 242 | fold change [18, 25] 0.923 and 1.16 and 1.1 | z-score [8, 23] 0.801 and -1.19 | luciferase signal [9] 24 AU | z-score [19] -0.615 and -0.575 and 0.1

C#C[C@]1(OC(C)=O)CC[C@H]2[C@@H]3CCC4=CC(=O)CC[C@@H]4[C@H]3CC[C@@]21C
inactive: parasite load remaining [17] 26.4% | fluorescence ratio [1] 1.05 | inhibition [2] -3.18% | inhibition [3] 7.15% | fluorescence ratio [4] 0.89 | inhibition [5] -1.74% | fold change [18, 25] 0.989 | luciferase signal [9] 28 AU | z-score [19] -1.36 | log fold change Tl+ flux [10] -0.0982 | log fold change Tl+ flux [11] 0.0384 | log fold change Tl+ flux [12] -0.0589 | log fold change Tl+ flux [13] -0.0258 | log fold change Tl+ flux [14] -0.00546 | log fold change Tl+ flux [15] 0.0232 | log fold change Tl+ flux [16] 0.0192
96.7%: viability [17]
9280: cell count [18, 28]
1.09: fold change [18, 26]
9170: cell count [18, 27]

O=C(O[C@@H]1Cc2c(O)cc(O)cc2O[C@@H]1c1cc(O)c(O)c(O)c1)c1cc(O)c(O)c(O)c1
0.79: normalised cell number [7, 21]
active: fluorescence ratio [1] 0.63 | inhibition [3] 32.2% | fluorescence ratio [4] 0.8 | viability ([20]; at 0.00122 µM, OCI-P5x cells, with rucaparib 20 µM, 100% = cells with rucaparib alone) 73.5% | viability ([20]; at 0.00122 µM, OCI-P5x cells, without rucaparib) 91% | viability ([20]; at 0.00488 µM, OCI-P5x cells, with rucaparib 20 µM, 100% = cells with rucaparib alone) 90.4% | viability ([20]; at 0.0195 µM, OCI-P5x cells, with rucaparib 20 µM, 100% = cells with rucaparib alone) 82.9% | viability ([20]; at 0.0781 µM, OCI-P5x cells, with rucaparib 20 µM, 100% = cells with rucaparib alone) 96.1% | viability ([20]; at 0.313 µM, OCI-P5x cells, with rucaparib 20 µM, 100% = cells with rucaparib alone) 94.4% | viability ([20]; at 1.25 µM, OCI-P5x cells, with rucaparib 20 µM, 100% = cells with rucaparib alone) 97.8% | viability ([20]; at 5 µM, OCI-P5x cells, with rucaparib 20 µM, 100% = cells with rucaparib alone) 89.7% | viability ([20]; at 5 µM, OCI-P5x cells, without rucaparib) 92.1%
0.91: normalised cell number [7, 22]
0.749: fold change [18, 26]
5880: cell count [18, 28]
76.9%: viability [17]
inactive: parasite load remaining [17] 87.1% | inhibition [2] -3.56% | inhibition [5] 15.4% | mean signal [6] 222 | red/green cell ratio (normalised) [7] 1.15 | fold change [18, 25] 0.998 | viability ([20]; at 0.000305 µM, OCI-C5x cells, with rucaparib 10 µM, 100% = cells with rucaparib alone) 112% | viability ([20]; at 0.000305 µM, OCI-C5x cells, without rucaparib) 121% | viability ([20]; at 0.000305 µM, OCI-P5x cells, with rucaparib 20 µM, 100% = cells with rucaparib alone) 103% | viability ([20]; at 0.000305 µM, OCI-P5x cells, without rucaparib) 104% | viability ([20]; at 0.00122 µM, OCI-C5x cells, with rucaparib 10 µM, 100% = cells with rucaparib alone) 120% | viability ([20]; at 0.00122 µM, OCI-C5x cells, without rucaparib) 118% | viability ([20]; at 0.00488 µM, OCI-C5x cells, with rucaparib 10 µM, 100% = cells with rucaparib alone) 123% | viability ([20]; at 0.00488 µM, OCI-C5x cells, without rucaparib) 116% | viability ([20]; at 0.00488 µM, OCI-P5x cells, without rucaparib) 107% | viability ([20]; at 0.0195 µM, OCI-C5x cells, with rucaparib 10 µM, 100% = cells with rucaparib alone) 104% | viability ([20]; at 0.0195 µM, OCI-C5x cells, without rucaparib) 117% | viability ([20]; at 0.0195 µM, OCI-P5x cells, without rucaparib) 100% | viability ([20]; at 0.0781 µM, OCI-C5x cells, with rucaparib 10 µM, 100% = cells with rucaparib alone) 118% | viability ([20]; at 0.0781 µM, OCI-C5x cells, without rucaparib) 119% | viability ([20]; at 0.0781 µM, OCI-P5x cells, without rucaparib) 106% | viability ([20]; at 0.313 µM, OCI-C5x cells, with rucaparib 10 µM, 100% = cells with rucaparib alone) 109% | viability ([20]; at 0.313 µM, OCI-C5x cells, without rucaparib) 120% | viability ([20]; at 0.313 µM, OCI-P5x cells, without rucaparib) 110% | viability ([20]; at 1.25 µM, OCI-C5x cells, with rucaparib 10 µM, 100% = cells with rucaparib alone) 111% | viability ([20]; at 1.25 µM, OCI-C5x cells, without rucaparib) 108% | viability ([20]; at 1.25 µM, OCI-P5x cells, without rucaparib) 104% | viability ([20]; at 5 µM, OCI-C5x cells, with rucaparib 10 µM, 100% = cells with rucaparib alone) 117% | viability ([20]; at 5 µM, OCI-C5x cells, without rucaparib) 114% | luciferase signal [9] 48 AU
5870: cell count [18, 27]

C[C@H](CCC(=O)O)[C@H]1CC[C@H]2[C@@H]3[C@@H](O)C[C@@H]4C[C@H](O)CC[C@]4(C)[C@H]3CC[C@]12C
109% and 101%: viability [17]
active: log fold change Tl+ flux [15] 0.198 | log fold change Tl+ flux [16] 0.142
10300 and 8440: cell count [18, 27]
1.43 and 1.31: fold change [18, 26]
-0.919: z-score [8, 24]
10300 and 9880: cell count [18, 28]
inactive: parasite load remaining [17] 52.5% and 128% | fluorescence ratio [1] 0.99 | inhibition [2] -1.36% | inhibition [3] 1.81% | fluorescence ratio [4] 0.97 | inhibition [5] -17.2% | fold change [18, 25] 1 and 0.854 | z-score [8, 23] -0.323 | luciferase signal [9] 36 AU | z-score [19] -0.425 | log fold change Tl+ flux [10] 0.0594 | log fold change Tl+ flux [11] 0.0488 | log fold change Tl+ flux [12] 0.0428 | log fold change Tl+ flux [13] 0.00339 | log fold change Tl+ flux [14] 0.0817
